PubChem BioAssay AID1159580 (chemical genetic matrix, 2015)
Values joined by “and” are separate entries in the source; they are usually repeats but may differ in a detail not shown here. Equal entries are not always repeated. The whole screen tested about 5,500 compounds, of which about 2,000 (36%) were called active. About 18% were inconclusive and are not listed. Cut-off read from the data, not from the text of the source: active = normalized growth mostly below about 0.91 (no sharp cut-off); inconclusive = no clear call, values can overlap the other calls; inactive = mostly above about 0.92. This is one part of the list.

Experiment: chemical genetic growth profiling, strain panel (AID 1159580);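 note: tested at 20 µM; growth read once vehicle control cultures reached saturation at 30 °C; 1 = growth at the plate median or of vehicle wells; lower values mean less growth of the strain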
Conditions: S. cerevisiae deletion strains, growth OD

Measured: normalized growth

CC1(C)S[C@@H]2[C@H](NC(=O)[C@H](N)c3ccccc3)C(=O)N2[C@H]1C(=O)O
inactive: locus YAL021C, strain ccr4, active compounds read low 0.98 | locus YAL026C, strain drs2, active compounds read low 0.971 | locus YAL030W, strain snc1, active compounds read low 0.987 | locus YBL061C, strain skt5, active compounds read low 0.973 | locus YBR009C, strain hhf1, active compounds read low 1 | locus YBR021W, strain FUR4, active compounds read low 1.01 | locus YBR023C, strain chs3, active compounds read low 0.967 | locus YBR171W, strain sec66, active compounds read low 0.977 | locus YBR229C, strain ROT2, active compounds read low 1.01 | locus YBR231C, strain swc5, active compounds read low 0.999 | locus YBR279W, strain paf1, active compounds read low 0.954 | locus YCL011C, strain gbp2, active compounds read low 0.95 | locus YCL016C, strain dcc1, active compounds read low 0.942 | locus YCL029C, strain bik1, active compounds read low 0.998 | locus YCL061C, strain MRC1, active compounds read low 0.973 | locus YCL069W, strain vba3, active compounds read low 0.98 | locus YCR088W, strain abp1, active compounds read low 0.975 | locus YDL005C, strain med2, active compounds read low 0.979 | locus YDL035C, strain GPR1, active compounds read low 1.02 | locus YDL040C, strain nat1, active compounds read low 0.971 | locus YDL074C, strain BRE1, active compounds read low 1.01 | locus YDL101C, strain DUN1, active compounds read low 1.01 | locus YDL134C, strain PPH21, active compounds read low 1.01 | locus YDL185W, strain tfp1, active compounds read low 1 | locus YDL192W, strain arf1, active compounds read low 1.03 | locus YDR001C, strain nth1, active compounds read low 0.971 | locus YDR069C, strain doa4, active compounds read low 0.965 | locus YDR101C, strain arx1, active compounds read low 1.01 | locus YDR137W, strain rgp1, active compounds read low 0.945 | locus YDR150W, strain NUM1, active compounds read low 1.02 | locus YDR159W, strain sac3, active compounds read low 0.981 | locus YDR162C, strain NBP2, active compounds read low 1.03 | locus YDR195W, strain ref2 0.961 | locus YDR297W, strain sur2, active compounds read low 0.976 | locus YDR318W, strain mcm21, active compounds read low 1.01 | locus YDR334W, strain swr1, active compounds read low 0.961 | locus YDR335W, strain msn5, active compounds read low 0.948 | locus YDR388W, active compounds read low 1 | locus YDR392W, strain spt3, active compounds read low 0.888 | locus YDR502C, strain sam2, active compounds read low 1.01 | locus YEL003W, strain gim4, active compounds read low 0.98 | locus YEL037C, strain rad23, active compounds read low 0.979 | locus YEL061C, strain CIN8 (second series), active compounds read low 0.97 | locus YEL061C, strain CIN8, active compounds read low 1.01 | locus YER015W, strain faa2, active compounds read low 0.961 | locus YER016W, strain bim1, active compounds read low 0.955 | locus YER110C, active compounds read low 0.991 | locus YER111C, strain swi4, active compounds read low 0.96 | locus YER155C, strain BEM2 (second series), active compounds read low 1.03 | locus YER155C, strain BEM2, active compounds read low 1 | locus YER167W, strain BCK2, active compounds read low 1.01 | locus YFR010W, strain ubp6, active compounds read low 0.996 | locus YGL078C, strain dbp3, active compounds read low 0.999 | locus YGL086W, strain mad1, active compounds read low 1 | locus YGL167C, strain pmr1, active compounds read low 0.987 | locus YGL173C, strain kem1, active compounds read low 0.984 | locus YGL227W, strain vid30, active compounds read low 0.974 | locus YGL240W, strain doc1, active compounds read low 0.991 | locus YGL248W, strain PDE1, active compounds read low 1.02 | locus YGL253W, strain hxk2, active compounds read low 0.944 | locus YGR135W, strain pre9, active compounds read low 1.01 | locus YGR229C, strain SMI1, active compounds read low 1.03 | locus YGR252W, strain gcn5, active compounds read low 1.03 | locus YHR013C, strain ard1, active compounds read low 0.938 | locus YHR027C, strain rpn1, active compounds read low 0.97 | locus YHR030C, strain SLT2, active compounds read low 1.01 and 1.03 | locus YHR079C, strain IRE1 (second series), active compounds read low 1 | locus YHR079C, strain IRE1, active compounds read low 1.03 | locus YHR094C, strain hxt1, active compounds read low 0.994 | locus YHR129C, strain ARP1, active compounds read low 1.01 | locus YHR142W, strain chs7, active compounds read low 0.924 | locus YHR200W, strain rpn10, active compounds read low 1 | locus YIL066C, strain RNR3, active compounds read low 1.03 | locus YIL073C, strain SPO22, active compounds read low 1.04 | locus YIL125W, strain kgd1, active compounds read low 1 | locus YIR030C, strain dcg1, active compounds read low 1.01 | locus YJL092W, strain hpr5, active compounds read low 0.973 | locus YJL095W, strain BCK1 (second series), active compounds read low 0.989 | locus YJL095W, strain BCK1, active compounds read low 1.01 and 1.04 | locus YJL115W, strain asf1, active compounds read low 0.94 | locus YJL129C, strain trk1, active compounds read low 0.913 | locus YJL134W, strain LCB3, active compounds read low 1.01 | locus YJL154C, strain vps35, active compounds read low 0.97 | locus YJL164C, strain tpk1, active compounds read low 0.977 | locus YJL166W, strain qcr8, active compounds read low 0.998 | locus YJL168C, strain set2, active compounds read low 1 | locus YJL187C, strain SWE1 (second series), active compounds read low 1 | locus YJL187C, strain SWE1, active compounds read low 0.988
